Test results: PubChem BioAssay (NCATS)
Results filed as inconclusive are left out. Where a call stands in place of a potency, no number is given. Values without a mark were called inactive. The source made the active and inactive calls. Calls follow the shape of the dose curve; as a rule, active = well fitted curve in the direction sought with a large enough effect; inconclusive = small, poorly fitted or top-dose-only effect, or another doubt; inactive = no such curve, though single readings can be large; an effect the other way counts as inactive or inconclusive.

Assays:
[1] = Quantitative highthroughput screen to assess conditional lethalithy of NOMO1 cells grown in RPMI1640 with untreated serum (RPMI+s) (AID 1963876); also: nearly all actives have a fitted effect of over 35% in size; also: potency is read from the fitted curve at half-maximal effect
Method in brief: (§1)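 Each medium arm—HPLM with 10% dialyzed FBS, or RPMI1640 with 5 mM glucose and 10% untreated or dialyzed FBS—was screened against an 11-point, 3-fold compound titration for 48 h at 37 °C, with CellTiter-Glo luminescence as endpoint.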

[2] = Quantitative highthroughput screen to assess conditional lethalithy of NOMO1 cells grown in RPMI1640 with dialyzed fetal bovine serum (RPMI+ds) (AID 1963877); also: nearly all actives have a fitted effect of over 30% in size; also: potency is read from the fitted curve at half-maximal effect; as to viability: series mostly up to about 46 µM
Method in brief: as §1

[3] = Quantitative highthroughput screen to assess conditional lethalithy of NOMO1 cells grown in Human Plasma-Like Medium with dialyzed fetal bovine serum (HPLM+ds) (AID 1963878); also: nearly all actives have a fitted effect of over 35% in size; also: potency is read from the fitted curve at half-maximal effect
Method in brief: as §1

[4] = Quantitative highthroughput screen to assess conditional lethalithy of P12 Ichikawa cells grown in RPMI1640 with dialyzed fetal bovine serum (RPMI+ds) (AID 1963880); details: Potency: P12-Ichikawa viability; also: nearly all actives have a fitted effect of over 35% in size; also: potency is read from the fitted curve at half-maximal effect
Method in brief: as §1

[5] = Quantitative highthroughput screen to assess conditional lethalithy of P12 Ichikawa cells grown in RPMI1640 with untreated serum (RPMI+s) (AID 1963881); details: Potency: viability; also: nearly all actives have a fitted effect of over 35% in size; also: potency is read from the fitted curve at half-maximal effect; as to viability: series mostly up to about 46 µM
Method in brief: as §1

[6] = Quantitative highthroughput screen to assess conditional lethalithy of SEM cells grown in Human Plasma-Like Medium with dialyzed fetal bovine serum (HPLM+ds) (AID 1963882); also: nearly all actives have a fitted effect of over 35% in size; also: potency is read from the fitted curve at half-maximal effect; as to viability: series mostly up to about 46 µM
Method in brief: as §1

[7] = Quantitative highthroughput screen to assess conditional lethalithy of SEM cells grown in RPMI1640 with unreated serum (RPMI+s) (AID 1963883); also: nearly all actives have a fitted effect of over 35% in size; also: potency is read from the fitted curve at half-maximal effect
Method in brief: as §1

[8] = Quantitative highthroughput screen to assess conditional lethalithy of SEM cells grown in RPMI1640 with dialyzed fetal bovine serum (RPMI+ds) (AID 1963884); also: nearly all actives have a fitted effect of over 35% in size; also: potency is read from the fitted curve at half-maximal effect; as to viability: series mostly up to about 46 µM
Method in brief: as §1

[9] = Quantitative highthroughput screen to assess conditional lethalithy of P12 Ichikawa cells grown in Human Plasma-Like Medium with dialyzed fetal bovine serum (HPLM+ds) (AID 1963879); details: Potency: viability; also: nearly all actives have a fitted effect of over 35% in size; also: potency is read from the fitted curve at half-maximal effect; as to viability: series mostly up to about 46 µM
Method in brief: as §1

[10] = Cellular viability qHTS for adrenocortical cancer (ACC) cell line NCI-H295R (AID 1963990); also: nearly all actives have a fitted effect of over 60% in size
Method in brief: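 Luminescent ATP read-out (CellTiter-Glo, 20 min RT) after 48 h drug exposure of NCI-H295R cells; a titration up to 46 uM final. Data normalized to doxorubicin (100% inhibition) and DMSO (0%); 4-parameter fit gives IC50, max response.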

[11] = Cellular viability qHTS for adrenocortical cancer (ACC) cell line SW-13 (AID 1963989); details: SW-13 ACC cells viability, CellTiter-Glo, 48 h; activity (max response): active compounds read low;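 also: cells grown in serum-free medium with ITS supplement; nearly all actives have a fitted effect of over 65% in size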
Method in brief: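 SW-13 cells in ITS-supplemented serum-free DMEM were plated overnight, then exposed for 48 h at 37C to compound titrations (up to 46 uM final). Viability was read by CellTiter-Glo luminescence; four-parameter logistic fits gave IC50 and efficacy.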

| Structure (SMILES) | Potency [1] | Potency [2] | Potency [3] | Potency [4] | Potency [5] | Potency [6] | Potency [7] | Potency [8] | Potency [9] | Potency [10] | activity (max response) [11] |
| --- | --- | --- | --- | --- | --- | --- | --- | --- | --- | --- | --- |
| Cc1c(O)cccc1C(=O)N[C@@H](CSc1ccccc1)[C@H](O)CN1C[C@H]2CCCC[C@@H]2C[C@@H]1C(=O)NC(C)(C)C | inactive | inactive | inactive | inactive | inactive | inactive | inactive | inactive | – | – | – |
| CC=CC1=C(C(=O)O)N2C(=O)[C@H](NC(=O)[C@H](N)c3ccc(O)cc3)[C@@H]2SC1 | 1.18 µM (active) | 2.64 µM (active) | – | 13.2 µM (active) | 9.35 µM (active) | inactive | inactive | inactive | 9.35 µM (active) | – | – |
| Cc1cc(SCc2sc(-c3ccc(C(F)(F)F)cc3)nc2C)ccc1OCC(=O)O | inactive | inactive | inactive | – | inactive | – | – | – | – | inactive | – |
| Nc1ccn([C@@H]2O[C@H](CO)[C@H](O)C2(F)F)c(=O)n1 | 0.0833 µM (active) | 0.0833 µM (active) | – | 0.0526 µM (active) | 0.0743 µM (active) | 0.0118 µM (active) | 0.0166 µM (active) | 0.0059 µM (active) | 0.0833 µM (active) | – | – |
| Cc1cc(C=c2sc3nc4ccccc4n3c2=O)c(C)n1-c1ccccc1 | inactive | inactive | inactive | – | – | inactive | inactive | inactive | – | – | – |
| CN(C)CCCC1(c2ccc(F)cc2)OCc2cc(C#N)ccc21 (centres undefined) | inactive | inactive | – | inactive | inactive | inactive | inactive | inactive | inactive | – | – |
| C[C@]12CCC(=O)C=C1CC[C@@H]1[C@H]2[C@@H](O)C[C@@]2(C)[C@H]1CC[C@]2(O)C(=O)CO | inactive | inactive | inactive | – | – | inactive | – | – | – | – | – |
| CC(=Cc1ccccc1)C=C1SC(=S)N(CC(=O)O)C1=O | inactive | inactive | – | inactive | inactive | inactive | 5.9 µM (active) | inactive | inactive | – | – |
| COc1cc(NC(=O)c2ccc(-c3ccc(Cl)cc3)o2)cc(OC)c1 | 1.87 µM (active) | 2.35 µM (active) | – | inactive | inactive | inactive | inactive | inactive | inactive | – | – |
| CON=C(C(=O)N[C@@H]1C(=O)N2C(C(=O)O)=C(Cn3ccc(=N)n3CCO)CS[C@H]12)c1csc(N)n1 | inactive | inactive | – | inactive | inactive | inactive | inactive | inactive | inactive | – | – |
| NC(=O)c1nnn(Cc2cc(Cl)c(C(=O)c3ccc(Cl)cc3)c(Cl)c2)c1N | inactive | inactive | inactive | – | – | inactive | – | – | – | – | – |
| CCOC(=O)O[C@]1(C(=O)OCCl)CC[C@@H]2[C@H]3CCC4=CC(=O)C=C[C@]4(C)[C@@H]3[C@@H](O)C[C@@]21C | inactive | inactive | – | inactive | inactive | inactive | inactive | inactive | inactive | – | – |
| CC[C@H](NC(=O)[C@H](C)NC)C(=O)N1C[C@@H](O)C[C@H]1Cc1c(-c2[nH]c3cc(F)ccc3c2C[C@H]2C[C@H](O)CN2C(=O)[C@H](CC)NC(=O)[C@H](C)NC)[nH]c2cc(F)ccc12 | 0.935 µM (active) | 2.35 µM (active) | – | 2.64 µM (active) | 3.32 µM (active) | inactive | – | – | 2.96 µM (active) | – | – |
| NC(=O)C1CCCc2c1[nH]c1ccc(Cl)cc21 (centres undefined) | 8.33 µM (active) | 8.33 µM (active) | 5.9 µM (active) | – | – | 2.35 µM (active) | 5.26 µM (active) | 4.18 µM (active) | – | inactive | -13.4% |
| C1=CCOCc2cc(ccc2OCCN2CCCC2)Nc2nccc(n2)-c2cccc(c2)OCC1 | 7.43 µM (active) | 6.62 µM (active) | – | 13.2 µM (active) | 13.2 µM (active) | 3.32 µM (active) | 4.18 µM (active) | 4.18 µM (active) | 10.5 µM (active) | – | – |
| C=CCNC1=C2C[C@@H](C)C[C@H](OC)[C@@H](O)[C@@H](C)C=C(C)[C@H](OC(N)=O)[C@@H](OC)C=CC=C(C)C(=O)NC(=CC1=O)C2=O | 5.26 µM (active) | 5.9 µM (active) | 5.9 µM (active) | – | – | 0.526 µM (active) | 0.332 µM (active) | 0.332 µM (active) | – | – | – |
| CNC(=O)[C@H](CC1=CN=C2C=CCC=C12)NC(=O)[C@@H](CC(=O)NO)CC(C)C | 8.33 µM (active) | 8.33 µM (active) | 5.9 µM (active) | – | – | inactive | inactive | inactive | – | – | – |
| COc1ccc2ccc(=O)oc2c1CC=C(C)C | inactive | inactive | inactive | – | – | inactive | – | – | – | – | – |
| CN(CC=CC#CC(C)(C)C)Cc1cccc2ccccc12 | inactive | inactive | – | inactive | inactive | inactive | inactive | inactive | inactive | – | – |
